Measurements published in PubChem BioAssay (EPA / NIEHS).
Inconclusive results are not listed. Calls of active or inactive are those of the source. Rule for the calls, unless noted: active = hit-call score of the fitted dose curve at least 0.9, where 1 is the maximum; inconclusive = response in the unintended direction; inactive = score below 0.9.

How the values were obtained:
[1] = molecular target: Retinoic acid receptor RXR-alpha (Homo sapiens) (UniProt P19793); assay: OT_NURR1_NURR1RXRa_0480: Odyssey Thera (OT) 8-hour HEK293T Protein Complementation Assay for Nurr1/retinoid X receptor (RXR) (AID 2283385)
Sequence of Retinoic acid receptor RXR-alpha (Homo sapiens) (P19793 whole entry, looked up, the tested form may be a part): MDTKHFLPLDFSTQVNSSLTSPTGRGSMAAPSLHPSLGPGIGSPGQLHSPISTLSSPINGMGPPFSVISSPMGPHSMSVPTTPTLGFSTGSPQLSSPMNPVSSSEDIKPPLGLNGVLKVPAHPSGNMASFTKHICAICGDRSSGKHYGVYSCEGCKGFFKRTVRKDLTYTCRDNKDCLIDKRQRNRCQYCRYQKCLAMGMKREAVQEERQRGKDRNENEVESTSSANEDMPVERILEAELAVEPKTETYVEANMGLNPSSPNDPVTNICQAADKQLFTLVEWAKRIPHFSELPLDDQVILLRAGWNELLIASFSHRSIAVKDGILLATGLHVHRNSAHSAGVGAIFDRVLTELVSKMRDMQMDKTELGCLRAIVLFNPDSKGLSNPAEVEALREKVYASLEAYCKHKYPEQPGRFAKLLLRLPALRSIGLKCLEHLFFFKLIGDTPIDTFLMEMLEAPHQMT
Outline: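 HEK293T cells expressing Nurr1 and RXRα fused to reporter fragments (protein-fragment complementation); fluorescence measured 8 h after dosing. Gain of signal fitted relative to DMSO.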

[2] = molecular target: Peroxisome proliferator-activated receptor gamma (Homo sapiens) (UniProt P37231); assay: OT_PPARg_PPARgSRC1_0480: Odyssey Thera (OT) 8-hour Protein-Complementation Assay for Peroxisome Proliferator-activated Receptor Gamma / SRC-1 Co-activator (AID 2283387);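 note: nuclear to cytoplasmic split Venus YFP fluorescence ratio reporting PPARg SRC-1 interaction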
Sequence of Peroxisome proliferator-activated receptor gamma (Homo sapiens) (P37231 whole entry, looked up, the tested form may be a part): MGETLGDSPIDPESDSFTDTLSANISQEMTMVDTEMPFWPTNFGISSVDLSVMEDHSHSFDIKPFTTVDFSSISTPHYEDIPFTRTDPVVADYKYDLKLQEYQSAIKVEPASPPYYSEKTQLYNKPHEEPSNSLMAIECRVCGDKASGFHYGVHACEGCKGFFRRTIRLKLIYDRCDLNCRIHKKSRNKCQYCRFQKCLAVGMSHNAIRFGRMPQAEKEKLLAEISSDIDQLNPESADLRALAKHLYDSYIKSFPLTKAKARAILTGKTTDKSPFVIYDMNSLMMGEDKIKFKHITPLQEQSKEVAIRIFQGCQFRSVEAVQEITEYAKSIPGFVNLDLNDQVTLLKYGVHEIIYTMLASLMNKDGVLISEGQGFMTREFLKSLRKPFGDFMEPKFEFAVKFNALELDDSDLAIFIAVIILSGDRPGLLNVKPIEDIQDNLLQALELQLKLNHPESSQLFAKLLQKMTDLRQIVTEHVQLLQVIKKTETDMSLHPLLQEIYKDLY
Outline: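 Read-out: 488 nm N/C fluorescence ratio from complemented Venus YFP fragments, ≥350 cells per image, gain-of-signal fitted against DMSO baseline. Fusions of PPARg/SRC-1 with IFP1/IFP2 expressed transiently in HEK293T; compounds applied 8 h.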

[3] = molecular target: Peroxisome proliferator-activated receptor gamma (Homo sapiens) (UniProt P37231); assay: OT_PPARg_PPARgSRC1_1440: Odyssey Thera (OT) 24-hour Protein-Complementation Assay for Peroxisome Proliferator-activated Receptor Gamma/ SRC-1 Co-activator (AID 2283388);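 note: nuclear to cytoplasmic ratio of reconstituted Venus YFP fluorescence in fixed imaged cells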
Outline: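 Readout: nuclear-to-cytoplasmic 488 nm fluorescence ratio, ≥350 cells per image, 8 images per well, after 24 h compound exposure of HEK293T expressing PPARg/SRC-1 split-YFP fusions. Activity fitted in positive direction against DMSO.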

[4] = CEETOX_H295R_11DCORT: CeeTox H295R High-throughput Steroidogenesis Assay for 11-Deoxycortisol (11DCORT) (AID 2283432; active = hit-call score of the fitted dose curve at least 0.9, where 1 is the maximum; inactive = score below 0.9); settings: actives raise or lower the signal
Outline: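 H295R cells; 10 uM forskolin prestim 48 h; compound in 0.1% DMSO 48 h; media extracted with MTBE; 11-deoxycortisol by LC-MS/MS, 7-point standard curve; gain/loss vs DMSO baseline; viability by MTT in same wells.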

[5] = CEETOX_H295R_OHPREG: CeeTox H295R High-throughput Steroidogenesis Assay for OH-Pregnenolone (OHPREG) (AID 2283434; active = hit-call score of the fitted dose curve at least 0.9, where 1 is the maximum; inactive = score below 0.9); settings: actives raise or lower the signal
Outline: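 Human adrenal H295R cells were prestimulated 48 h with 10 uM forskolin, then exposed 48 h to chemical in 0.1% DMSO. Medium 17alpha-hydroxypregnenolone was quantified by HPLC-MS/MS after MTBE extraction; bidirectional fitting versus DMSO baseline.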

[6] = CEETOX_H295R_OHPROG: CeeTox H295R High-throughput Steroidogenesis Assay for OH-Progesterone (OHPROG) (AID 2283435; active = hit-call score of the fitted dose curve at least 0.9, where 1 is the maximum; inactive = score below 0.9); settings: actives raise or lower the signal
Outline: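 H295R adrenal cells prestimulated 48 h with 10 uM forskolin, then exposed 48 h to chemical (0.1% DMSO final). 17alpha-hydroxyprogesterone in medium quantified by HPLC-MS/MS; bidirectional fit versus DMSO, with MTT viability measured in the same wells.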

[7] = CEETOX_H295R_ANDR: CeeTox H295R High-throughput Steroidogenesis Assay for Androstenedione (ANDR) (AID 2283436; active = hit-call score of the fitted dose curve at least 0.9, where 1 is the maximum; inactive = score below 0.9); settings: actives raise or lower the signal
Outline: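 H295R human adrenal cells (passages ≤10) were exposed to test chemicals for 48 h; androstenedione in medium was MTBE-extracted and quantified by HPLC-MS/MS against a 7-point standard curve. Bidirectional fitting used DMSO as baseline.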

[8] = CEETOX_H295R_CORTIC: CeeTox H295R High-throughput Steroidogenesis Assay for Corticosterone (CORTIC) (AID 2283437; active = hit-call score of the fitted dose curve at least 0.9, where 1 is the maximum; inactive = score below 0.9;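 note: corticosterone secreted into medium quantified by mass spectrometry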); settings: actives raise or lower the signal
Outline: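 H295R cells were prestimulated 48 h with 10 uM forskolin, then exposed 48 h to test chemical in 0.1% DMSO. Medium corticosterone was MTBE-extracted and quantified by HPLC-MS/MS; bidirectional fit versus DMSO baseline.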

[9] = CEETOX_H295R_CORTISOL: CeeTox H295R High-throughput Steroidogenesis Assay for Cortisol (AID 2283438; active = hit-call score of the fitted dose curve at least 0.9, where 1 is the maximum; inactive = score below 0.9;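 note: cortisol secreted into medium quantified by LC-MS/MS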); settings: actives raise or lower the signal
Outline: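 Forskolin-primed H295R cells (10 uM, 48 h) treated 48 h with test chemical in 0.1% DMSO. Cortisol in medium quantified by MTBE extraction and HPLC-MS/MS; bidirectional fit vs DMSO, MTT viability in same wells.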

[10] = CEETOX_H295R_DOC: CeeTox H295R High-throughput Steroidogenesis Assay for DOC (AID 2283439; active = hit-call score of the fitted dose curve at least 0.9, where 1 is the maximum; inactive = score below 0.9); settings: actives raise or lower the signal
Outline: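 H295R cells prestimulated 48 h with 10 uM forskolin, then exposed 48 h to test chemical (0.1% DMSO final). Medium 11-deoxycorticosterone measured by HPLC-MS/MS after MTBE extraction; bidirectional fit vs DMSO, viability checked by MTT in same wells.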

[11] = read-out: Tumor necrosis factor receptor superfamily member 6 (Homo sapiens) (UniProt P25445); assay: LTEA_HepaRG_FAS: Life Technologies and Expression Analysis (LTEA) Assay for Fas cell surface death receptor (FAS) using HepaRG (AID 2283447; active = hit-call score of the fitted dose curve at least 0.9, where 1 is the maximum; inactive = score below 0.9); settings: mRNA level, 48 h; actives raise or lower the signal
Outline: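 Differentiated human HepaRG cells, pre-cultured 48 h, were exposed in duplicate for 48 h to 8-point half-log concentrations (top 100 uM, 0.5% DMSO) in serum-free induction medium; FAS mRNA measured by qRT-PCR, normalized to ACTB/GAPDH/POLR2A, bidirectional fit versus DMSO.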

[12] = read-out: Fatty acid synthase (Homo sapiens) (UniProt P49327); assay: LTEA_HepaRG_FASN: Life Technologies and Expression Analysis (LTEA) Assay for Fatty Acid Synthase (FASN) using HepaRG (AID 2283448; active = hit-call score of the fitted dose curve at least 0.9, where 1 is the maximum; inactive = score below 0.9); settings: mRNA level, 48 h; actives raise or lower the signal
Outline: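 Differentiated HepaRG cells in serum-free induction medium exposed 48 h in duplicate to eight half-log concentrations, top 100 uM, 0.5% DMSO. FASN mRNA by qRT-PCR normalised to ACTB, GAPDH, POLR2A; bidirectional fit versus DMSO.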

[13] = read-out: Cyclin D2 (CCND2), CCND2 (gene 894); assay: LTEA_HepaRG_CCND2: Life Technologies and Expression Analysis (LTEA) Assay for Cyclin D2 (CCND2) using HepaRG (AID 2283449; active = hit-call score of the fitted dose curve at least 0.9, where 1 is the maximum; inactive = score below 0.9;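 note: CCND2 transcript measured by TaqMan qRT-PCR and normalised to three housekeeping genes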); settings: mRNA level, 48 h; actives raise or lower the signal
Outline: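 Differentiated human HepaRG cells were exposed for 48 h in serum-free induction medium to eight half-log concentrations topping at 100 uM (0.5% DMSO vehicle). CCND2 mRNA was quantified by TaqMan qRT-PCR, normalised to ACTB, GAPDH and POLR2A, and fitted bidirectionally against DMSO.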

[14] = read-out: Cyclin Dependent Kinase Inhibitor 1A (CDKN1A), CDKN1A (gene 1026); assay: LTEA_HepaRG_CDKN1A: Life Technologies and Expression Analysis (LTEA) Assay for Cyclin Dependent Kinase Inhibitor 1A (CDKN1A) using HepaRG (AID 2283450; active = hit-call score of the fitted dose curve at least 0.9, where 1 is the maximum; inactive = score below 0.9); settings: mRNA level, 48 h; actives raise or lower the signal
Outline: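 HepaRG, 48 h dosing, 8-pt half-log series from 100 uM top, 0.5% DMSO vehicle, duplicates. Readout: TaqMan qRT-PCR of CDKN1A transcript, housekeeping-normalized (ACTB, GAPDH, POLR2A). Up/down curve fit relative to DMSO.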

[15] = molecular target: Bile acid receptor (Homo sapiens) (UniProt Q96RI1); assay: OT_FXR_FXRSRC1_0480: Odyssey Thera (OT) 8-hour HEK293T Protein-Complementation Assay for Farnesoid X receptor/SRC-1 Co-activator (AID 2283383)
Sequence of Bile acid receptor (Homo sapiens) (Q96RI1 whole entry, looked up, the tested form may be a part): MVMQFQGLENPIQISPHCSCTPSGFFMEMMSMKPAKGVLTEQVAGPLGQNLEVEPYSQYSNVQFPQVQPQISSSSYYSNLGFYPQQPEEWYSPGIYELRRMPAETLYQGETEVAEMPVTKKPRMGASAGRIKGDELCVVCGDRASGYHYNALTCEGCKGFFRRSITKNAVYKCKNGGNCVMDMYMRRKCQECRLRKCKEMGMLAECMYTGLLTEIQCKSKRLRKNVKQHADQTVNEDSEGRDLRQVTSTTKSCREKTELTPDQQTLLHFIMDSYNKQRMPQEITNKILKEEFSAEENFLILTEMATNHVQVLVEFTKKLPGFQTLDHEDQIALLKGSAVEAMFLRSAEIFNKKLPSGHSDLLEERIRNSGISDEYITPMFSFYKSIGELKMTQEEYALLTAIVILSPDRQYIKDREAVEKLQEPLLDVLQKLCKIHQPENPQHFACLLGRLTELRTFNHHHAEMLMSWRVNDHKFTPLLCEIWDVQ
Outline: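 HEK293T protein-fragment complementation assay: FXR and SRC-1 coactivator are fused to reporter fragments, and their interaction restores a fluorescent reporter. Readout was taken 8 h after dosing, with gain of signal fit relative to DMSO.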

[16] = molecular target: Retinoic acid receptor RXR-alpha (Homo sapiens) (UniProt P19793); assay: OT_NURR1_NURR1RXRa_1440: Odyssey Thera (OT) 24-hour HEK293T Protein Complementation Assay for Nurr1/retinoid X receptor (RXR) (AID 2283386)
Outline: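 HEK293T protein-fragment complementation of Nurr1 and RXRα fused to reporter fragments; compounds 24 h. Fluorescence gain from reconstituted reporter fitted versus DMSO.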

[17] = molecular target: Estrogen receptor (Homo sapiens) (UniProt P03372); assay: OT_ERa_GFPERaERE_0120: Odyssey Thera (OT) 2-hour HeLa Transcription Induction Assay for Estrogen Receptor (AID 2283382)
Sequence of Estrogen receptor (Homo sapiens) (P03372 whole entry, looked up): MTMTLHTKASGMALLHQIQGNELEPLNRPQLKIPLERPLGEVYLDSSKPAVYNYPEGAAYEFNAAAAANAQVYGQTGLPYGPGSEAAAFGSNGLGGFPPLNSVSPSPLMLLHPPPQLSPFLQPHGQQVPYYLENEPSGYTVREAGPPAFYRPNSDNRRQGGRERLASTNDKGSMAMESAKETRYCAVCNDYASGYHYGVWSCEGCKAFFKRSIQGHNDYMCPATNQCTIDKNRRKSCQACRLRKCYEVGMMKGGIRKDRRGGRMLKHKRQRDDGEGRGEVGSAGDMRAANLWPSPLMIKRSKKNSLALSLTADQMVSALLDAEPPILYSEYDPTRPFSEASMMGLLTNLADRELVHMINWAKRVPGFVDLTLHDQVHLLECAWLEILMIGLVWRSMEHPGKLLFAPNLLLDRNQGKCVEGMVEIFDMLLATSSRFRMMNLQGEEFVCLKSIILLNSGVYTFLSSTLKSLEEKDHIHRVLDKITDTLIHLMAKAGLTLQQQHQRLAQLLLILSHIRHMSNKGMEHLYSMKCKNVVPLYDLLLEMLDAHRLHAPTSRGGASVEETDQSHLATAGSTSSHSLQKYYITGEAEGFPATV
Outline: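 HeLa cells were dosed for 2 h, then GFP reporter induction was quantified by fluorescence microscopy with high-content image analysis. Gain of signal fitted against DMSO baseline.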

Sequence of Fatty acid synthase (Homo sapiens) (P49327 whole entry, looked up): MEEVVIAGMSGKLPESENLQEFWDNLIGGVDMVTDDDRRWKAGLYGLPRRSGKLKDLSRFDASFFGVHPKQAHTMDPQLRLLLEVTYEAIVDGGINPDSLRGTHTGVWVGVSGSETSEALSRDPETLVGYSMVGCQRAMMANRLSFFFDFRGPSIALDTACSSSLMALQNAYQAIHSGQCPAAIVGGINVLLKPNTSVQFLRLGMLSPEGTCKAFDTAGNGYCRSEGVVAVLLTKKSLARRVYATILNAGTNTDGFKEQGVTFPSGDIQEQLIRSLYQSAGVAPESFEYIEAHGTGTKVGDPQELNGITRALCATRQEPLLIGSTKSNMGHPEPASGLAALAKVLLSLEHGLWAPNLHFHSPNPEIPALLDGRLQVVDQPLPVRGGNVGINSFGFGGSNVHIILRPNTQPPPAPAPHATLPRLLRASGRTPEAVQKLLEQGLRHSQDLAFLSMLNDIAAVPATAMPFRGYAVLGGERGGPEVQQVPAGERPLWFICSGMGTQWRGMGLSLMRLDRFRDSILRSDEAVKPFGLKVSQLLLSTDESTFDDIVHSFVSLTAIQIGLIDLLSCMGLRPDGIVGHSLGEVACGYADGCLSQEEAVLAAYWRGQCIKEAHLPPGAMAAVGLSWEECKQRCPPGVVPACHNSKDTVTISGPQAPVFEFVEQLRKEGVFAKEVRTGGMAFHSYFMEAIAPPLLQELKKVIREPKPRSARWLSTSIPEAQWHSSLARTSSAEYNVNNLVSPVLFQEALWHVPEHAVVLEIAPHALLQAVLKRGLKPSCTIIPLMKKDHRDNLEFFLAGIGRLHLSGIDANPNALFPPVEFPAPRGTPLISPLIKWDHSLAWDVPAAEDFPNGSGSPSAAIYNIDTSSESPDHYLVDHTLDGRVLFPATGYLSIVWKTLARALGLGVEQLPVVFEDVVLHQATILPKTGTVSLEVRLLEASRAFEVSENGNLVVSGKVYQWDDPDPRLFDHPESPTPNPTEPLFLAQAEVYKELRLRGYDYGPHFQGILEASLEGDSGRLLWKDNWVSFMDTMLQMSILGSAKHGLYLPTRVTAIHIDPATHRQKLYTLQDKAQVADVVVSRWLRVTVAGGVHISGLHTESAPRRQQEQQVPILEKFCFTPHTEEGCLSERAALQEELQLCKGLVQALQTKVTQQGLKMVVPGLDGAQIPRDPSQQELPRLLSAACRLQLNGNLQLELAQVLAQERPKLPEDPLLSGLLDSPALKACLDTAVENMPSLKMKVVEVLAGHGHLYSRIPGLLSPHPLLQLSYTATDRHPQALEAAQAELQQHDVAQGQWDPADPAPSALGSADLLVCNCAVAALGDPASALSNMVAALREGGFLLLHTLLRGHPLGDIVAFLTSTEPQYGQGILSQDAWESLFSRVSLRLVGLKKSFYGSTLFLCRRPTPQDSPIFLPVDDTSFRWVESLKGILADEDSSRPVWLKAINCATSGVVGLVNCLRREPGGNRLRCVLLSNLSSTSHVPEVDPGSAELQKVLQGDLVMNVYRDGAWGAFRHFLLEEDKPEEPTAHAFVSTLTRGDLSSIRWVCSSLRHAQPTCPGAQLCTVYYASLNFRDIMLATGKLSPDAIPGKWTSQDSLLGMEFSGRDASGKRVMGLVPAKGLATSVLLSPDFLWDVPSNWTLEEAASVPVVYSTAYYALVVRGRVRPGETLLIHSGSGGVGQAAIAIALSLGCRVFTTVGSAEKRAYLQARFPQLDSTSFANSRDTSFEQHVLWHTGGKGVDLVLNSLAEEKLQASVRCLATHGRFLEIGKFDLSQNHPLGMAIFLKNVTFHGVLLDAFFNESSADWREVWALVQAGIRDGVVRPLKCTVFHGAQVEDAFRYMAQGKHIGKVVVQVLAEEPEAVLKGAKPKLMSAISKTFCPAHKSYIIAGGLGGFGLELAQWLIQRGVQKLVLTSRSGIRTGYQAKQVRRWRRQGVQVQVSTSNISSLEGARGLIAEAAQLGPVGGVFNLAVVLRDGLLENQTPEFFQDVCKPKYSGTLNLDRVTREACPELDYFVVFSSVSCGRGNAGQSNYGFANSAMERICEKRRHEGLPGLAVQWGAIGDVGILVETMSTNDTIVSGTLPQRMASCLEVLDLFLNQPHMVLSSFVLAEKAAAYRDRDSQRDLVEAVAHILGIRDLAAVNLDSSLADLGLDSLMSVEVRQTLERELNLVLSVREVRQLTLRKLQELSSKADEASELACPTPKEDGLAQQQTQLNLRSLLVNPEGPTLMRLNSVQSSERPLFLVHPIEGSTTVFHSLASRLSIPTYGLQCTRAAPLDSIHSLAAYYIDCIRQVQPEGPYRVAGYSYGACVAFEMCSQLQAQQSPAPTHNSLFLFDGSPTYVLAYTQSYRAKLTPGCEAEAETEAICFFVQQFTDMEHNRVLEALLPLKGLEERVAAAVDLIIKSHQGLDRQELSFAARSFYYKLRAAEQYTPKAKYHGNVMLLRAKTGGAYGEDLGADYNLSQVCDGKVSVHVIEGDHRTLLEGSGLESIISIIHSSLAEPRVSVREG

SMILES	outcome [1]	outcome [2]	outcome [3]	outcome [4]	outcome [5]	AC50 [6]	outcome [7]	AC50 [8]	AC50 [9]	outcome [10]	outcome [11]	outcome [12]	outcome [13]	outcome [14]	outcome [15]	outcome [16]	outcome [17]	AC50 [11]
COc1ccc(C)cc1N	inactive	inactive	inactive	inactive	inactive	19.3 µM (active)	inactive	74.3 µM (active)	36.7 µM (active)	inactive	inactive	inactive	inactive	inactive				
C[Si]1(C)O[Si](C)(C)O[Si](C)(C)O[Si](C)(C)O1	inactive	inactive	inactive								inactive	inactive	inactive	inactive	inactive	inactive		
CCOC(=O)CCC(=O)OCC	inactive	inactive	inactive									inactive	inactive	inactive			inactive	85.1 µM (active)
CCCCc1ccc2c(n1)[C@@H](c1ccc(OC)cc1C[C@H](C)C(=O)O)[C@H](C(=O)O)[C@H]2c1ccc2c(c1)OCO2	inactive	inactive	inactive								inactive	inactive	inactive	inactive	inactive	inactive		
